{"source": "PubChem BioAssay (NCATS)", "key": {"[1]": {"target": "Alpha-galactosidase A (Homo sapiens) (UniProt P06280)", "sequence (P06280 whole entry, looked up)": "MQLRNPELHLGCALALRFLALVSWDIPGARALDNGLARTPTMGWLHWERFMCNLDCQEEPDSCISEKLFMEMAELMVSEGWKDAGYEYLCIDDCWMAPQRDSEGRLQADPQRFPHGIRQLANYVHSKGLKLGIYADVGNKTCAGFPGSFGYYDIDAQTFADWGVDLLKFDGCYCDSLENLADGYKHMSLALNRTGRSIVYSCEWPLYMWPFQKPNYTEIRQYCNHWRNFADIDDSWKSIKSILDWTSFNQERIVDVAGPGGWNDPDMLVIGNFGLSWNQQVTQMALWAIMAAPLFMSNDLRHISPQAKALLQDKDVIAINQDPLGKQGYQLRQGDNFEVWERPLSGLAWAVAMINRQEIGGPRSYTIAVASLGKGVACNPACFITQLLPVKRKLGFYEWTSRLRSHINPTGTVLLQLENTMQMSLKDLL", "experiment": "Counterscreen for Glucocerebrosidase Inhibitors: qHTS Assay for Human alpha-Galactosidase at pH 4.5 (AID 992); note: 0% is about no effect", "in_short": "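Each compound is preincubated briefly with 2 nM enzyme before substrate addition (80 uM); plates then sit 20 min at ambient temperature, are quenched with 1M NaOH/1M glycine, and read fluorometrically.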"}, "[2]": {"target": "alpha-glucosidase (Oryza sativa, rice) (UniProt Q653V4)", "experiment": "Counterscreen for Glucocerebrosidase Inhibitors: qHTS Assay for Rice alpha-Glucosidase at pH 5.0 (AID 997);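 note: 0% = full activity with enzyme and -100% = basal without enzyme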", "in_short": "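Endpoint fluorogenic assay at pH 5.0: compounds (0.7 nM to 77 uM) titrated against 4 nM rice enzyme and 400 uM 4-MU-alpha-glucoside for 20 min at room temperature; NaOH/glycine stop, read ex 365/em 440 nm, Hill-fitted AC50.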"}, "[3]": {"experiment": "Cell Viability - LYMP1-002 - Assay at 24 hr (AID 993); note: % is set by controls: 0 for no effect and ±100 for the full control effect", "from_the_text": "NIH Chemical Genomics Center [NCGC]\nNIH Molecular Libraries Screening Centers Network [MLSCN]\nNational Institutes of Environmental Health Sciences [NIEHS]\nNational Toxicology Program [NTP]\nWe have developed a 1536-well cell-based assay for quantitative high throughput screening (qHTS) against a number of cell lines to determine in vitro cytotoxicity of small molecules. This particular assay uses a human lymphoblastoid cell line (LYMP1-002) purchased from Coriell Institute for Medical Research.\nNCGC Assay Protocol Summary:\nThe CellTiter-Glo luminescent cell viability assay (Promega) is a homogeneous method to measure the number of viable cells in culture. The end point readout of this assay is based on quantitation of intracellular ATP, an indicator of metabolic activity, using the luciferase reaction. […]\nUsing the CellTiter-Glo luminescent cell viability assay, the amount of cellular ATP was measured in the lymphoblastoid cell line with complete culture medium following compound treatment for 24 hours. […] Library compounds were measured for their ability to cause acute toxicity in the cell line, as reflected by a decrease in intracellular ATP levels, in a concentration-dependent manner. […] AC50 values were determined from concentration-response data modeled with the standard Hill equation. […]\n8. Detection; Luminescence; Viewlux plate reader […]"}, "[4]": {"experiment": "Cell Viability - LYMP1-002 - Assay at 40 hr (AID 994);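 note: 0% = DMSO only and full inhibition = 92 µM tetraoctylammonium bromide; nearly all actives have a fitted effect of over 60% in size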", "in_short": "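Concentration-dependent ATP loss after 40 hr treatment at 37 C defined toxicity; AC50 values were obtained by fitting the standard Hill equation.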"}, "[5]": {"experiment": "qHTS Assay for Identification of Small Molecule Inducers of Hypoxia Response (AID 2120; active = well fitted curve in the direction sought with a large enough effect in the signal ratio, with a control signal flat, not every such curve was filed as active; the % refers to the signal ratio; note: 0% is about no effect)", "in_short": "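HRE-bla ME-180, 2500 cells/well, 0.5% dialyzed FBS medium; cpd titration, 17 h 37 degrees C; CCF4 2.5 h RT; Ex 405, Em 460/530 ratio -> %Activity, AC50.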"}, "[6]": {"target": "Estrogen receptor (Homo sapiens) (UniProt P03372)", "sequence (P03372 whole entry, looked up)": "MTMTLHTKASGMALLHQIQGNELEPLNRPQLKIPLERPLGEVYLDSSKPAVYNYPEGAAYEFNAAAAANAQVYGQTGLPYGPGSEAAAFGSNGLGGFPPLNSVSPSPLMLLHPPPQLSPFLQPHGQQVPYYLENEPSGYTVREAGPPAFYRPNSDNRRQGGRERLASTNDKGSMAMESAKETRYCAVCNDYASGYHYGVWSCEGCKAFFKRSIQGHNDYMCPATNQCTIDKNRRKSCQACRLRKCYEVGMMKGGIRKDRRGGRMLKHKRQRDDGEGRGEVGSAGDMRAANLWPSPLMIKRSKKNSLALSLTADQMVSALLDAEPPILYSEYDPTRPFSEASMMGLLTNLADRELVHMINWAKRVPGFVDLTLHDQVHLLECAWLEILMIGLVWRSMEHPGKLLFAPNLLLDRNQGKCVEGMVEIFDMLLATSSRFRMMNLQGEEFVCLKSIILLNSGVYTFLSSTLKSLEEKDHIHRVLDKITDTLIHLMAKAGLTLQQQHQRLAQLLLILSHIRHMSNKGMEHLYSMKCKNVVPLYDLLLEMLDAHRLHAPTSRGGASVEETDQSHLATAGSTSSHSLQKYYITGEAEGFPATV", "experiment": "qHTS assay for small molecule antagonists of estrogen receptor alpha signaling (AID 588513; active = well fitted curve in the direction sought with a large enough effect in the signal ratio, with a control signal flat, not every such curve was filed as active; the % refers to the signal ratio; note: % is set by controls: 0 for no effect and ±100 for the full control effect)", "in_short": "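ER-alpha-UAS-bla GripTite HEK 293 cells in 2% charcoal/dextran-treated FBS medium; compounds titrated (1:2, duplicate), then stimulated with 0.5 nM 17-beta-estradiol for 18 h at 37C. CCF4 beta-lactamase fluorescence; Hill-fit IC50 and efficacy.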"}, "[7]": {"target": "Estrogen receptor (Homo sapiens) (UniProt P03372)", "experiment": "qHTS assay for small molecule agonists of estrogen receptor alpha signaling (AID 588514; calls by dose curve;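 note: 0% = vehicle only and 100% = reference agonist; nearly all actives have a fitted effect of over 70% in size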)", "in_short": "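Fluorescence from CCF4 cleavage reports ER-alpha-driven beta-lactamase expression in HEK 293 cells treated 18 hrs at 37 C. Data normalized to 17-beta-estradiol (20 nM) and DMSO, fitted to Hill equation.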"}, "[8]": {"experiment": "qHTS Assay for Lipid Storage Modulators (AID 1519; calls by dose curve; for activity change, negative = inhibition: % is set by controls: 0 for no effect and ±100 for the full control effect)", "details": "Drosophila S3 cells, BODIPY lipid droplet/cell ratio, laser cytometry, cells loaded with oleic acid", "in_short": "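Cells seeded at 5,000 per well were treated with compounds over a concentration series and loaded with oleic acid (400 uM, as added). Lipid droplet fluorescence (488 nm excitation, 500-530 nm channel) was read by laser-scanning cytometry and normalized to 20 uM Triacsin C.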"}, "[9]": {"target": "Ubiquitin carboxyl-terminal hydrolase 1 (Homo sapiens) (UniProt O94782)", "sequence (O94782 whole entry, looked up)": "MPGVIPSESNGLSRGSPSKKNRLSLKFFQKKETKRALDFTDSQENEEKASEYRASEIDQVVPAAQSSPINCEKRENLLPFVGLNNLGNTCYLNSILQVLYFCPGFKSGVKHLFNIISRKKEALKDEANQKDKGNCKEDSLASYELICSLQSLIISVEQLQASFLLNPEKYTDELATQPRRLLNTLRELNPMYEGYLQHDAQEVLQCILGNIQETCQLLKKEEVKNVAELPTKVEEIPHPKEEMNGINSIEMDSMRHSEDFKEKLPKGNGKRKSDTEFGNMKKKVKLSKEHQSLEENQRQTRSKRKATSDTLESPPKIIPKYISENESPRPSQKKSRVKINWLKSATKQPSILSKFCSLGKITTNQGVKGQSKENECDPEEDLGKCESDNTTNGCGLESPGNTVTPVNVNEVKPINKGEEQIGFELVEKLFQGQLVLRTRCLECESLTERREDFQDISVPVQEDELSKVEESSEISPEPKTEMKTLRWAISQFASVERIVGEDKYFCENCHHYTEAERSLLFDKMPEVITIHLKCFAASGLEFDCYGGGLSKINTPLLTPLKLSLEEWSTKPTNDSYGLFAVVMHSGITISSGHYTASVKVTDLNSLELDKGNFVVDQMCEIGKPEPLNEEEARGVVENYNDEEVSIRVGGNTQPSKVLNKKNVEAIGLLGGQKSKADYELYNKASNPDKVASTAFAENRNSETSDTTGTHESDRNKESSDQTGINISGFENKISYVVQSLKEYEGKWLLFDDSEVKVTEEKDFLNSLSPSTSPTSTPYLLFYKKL", "experiment": "Inhibitors of USP1/UAF1: Pilot qHTS (AID 504865);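 note: rhodamine fluorescence freed from ubiquitin-rhodamine substrate followed over time; top concentration of the series differs between compounds; % is set by controls: 0 for no effect and ±100 for the full control effect; nearly all actives have a fitted effect of over 35% in size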", "in_short": "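USP1/UAF1 complex at 1 nM preincubated 15 min at room temperature with compound, then Ub-Rho substrate added at 150 nM final. Fluorescence (480/540 nm) read kinetically in 50 mM HEPES pH 7.8, 0.5 mM EDTA, 1 mM TCEP, 0.1 mg/ml BSA, 0.01% Tween-20.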"}, "[10]": {"target": "ATP-dependent 6-phosphofructokinase (Trypanosoma brucei brucei) (UniProt O15648)", "sequence (O15648 whole entry, looked up)": "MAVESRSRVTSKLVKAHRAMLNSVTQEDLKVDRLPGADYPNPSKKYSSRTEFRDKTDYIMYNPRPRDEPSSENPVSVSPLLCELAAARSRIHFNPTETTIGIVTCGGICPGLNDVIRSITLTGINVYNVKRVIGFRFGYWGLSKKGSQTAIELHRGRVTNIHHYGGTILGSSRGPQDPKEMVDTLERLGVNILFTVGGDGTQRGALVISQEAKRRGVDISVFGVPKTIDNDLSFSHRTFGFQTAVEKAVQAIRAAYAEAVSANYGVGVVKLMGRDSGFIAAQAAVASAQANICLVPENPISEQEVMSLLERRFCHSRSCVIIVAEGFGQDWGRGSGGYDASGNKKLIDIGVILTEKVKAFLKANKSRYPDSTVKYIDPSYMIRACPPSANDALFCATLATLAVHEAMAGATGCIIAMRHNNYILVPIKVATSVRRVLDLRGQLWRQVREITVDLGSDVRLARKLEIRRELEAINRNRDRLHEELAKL", "experiment": "qHTS Assay to Find Inhibitors of T. brucei phosphofructokinase: hit validation (AID 492961);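 note: luminescence reports ADP formed as PFK phosphorylates fructose-6-phosphate with ATP; % is set by controls: 0 for no effect and ±100 for the full control effect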", "in_short": "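Compounds titrated; %activity normalized to 0x and 1x enzyme controls, curve-fitted. Readout: ADP-Glo luminescence after 45 min room-temperature reaction of 1.25 nM PFK, 0.1 mM ATP, 0.5 mM F6P, pH 8.0.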"}}, "note": "Records with an inconclusive call do not appear. The source made the active and inactive calls. Unless noted, calls come from the whole dose curve; as a rule, active = well fitted curve in the direction sought with a large enough effect; inconclusive = small, poorly fitted or top-dose-only effect, or another doubt; inactive = no such curve, though single readings can be large; an effect the other way counts as inactive or inconclusive."}
{"smiles": "CC(C)C[C@H](NC(=O)[C@@H]1O[C@H]1C(=O)O)C(=O)NCCCCN=C(N)N", "values": [{"measurement": "outcome", "setting": "[1]", "result": "inactive"}, {"measurement": "outcome", "setting": "[2]", "result": "inactive"}]}
{"smiles": "C[C@]1(C2CCCC2)Cc2cc(OCC(=O)O)c(Cl)c(Cl)c2C1=O", "values": [{"measurement": "outcome", "setting": "[1]", "result": "inactive"}, {"measurement": "outcome", "setting": "[2]", "result": "inactive"}]}
{"smiles": "COc1ccc(CCC(=O)c2c(O)cc(O[C@@H]3O[C@H](CO)[C@@H](O)[C@H](O)[C@H]3O[C@@H]3O[C@@H](C)[C@H](O)[C@@H](O)[C@H]3O)cc2O)cc1O", "values": [{"measurement": "outcome", "setting": "[3]", "result": "inactive"}, {"measurement": "outcome", "setting": "[4]", "result": "inactive"}, {"measurement": "outcome", "setting": "[5]", "result": "inactive"}, {"measurement": "outcome", "setting": "[6]", "result": "inactive"}, {"measurement": "outcome", "setting": "[7]", "result": "inactive"}]}
{"smiles": "CCc1cccc2c3c([nH]c12)[C@@](CC)(CC(=O)O)OCC3", "values": [{"measurement": "activity change, negative = inhibition", "setting": "[8]; at 25.7 µM (top of the series)", "result": "-1.67% (inactive)"}, {"measurement": "max response", "setting": "[8]; measured here: cell count channel max response", "result": 8.85, "unit": "%"}, {"measurement": "max response", "setting": "[8]; measured here: lipid channel max response", "result": 4.97, "unit": "%"}]}
{"smiles": "C=C1C[C@]23C[C@@]1(O)CC[C@H]2[C@@]12C=C[C@H](O)[C@@](C)(C(=O)O1)[C@H]2[C@@H]3C(=O)O", "values": [{"measurement": "outcome", "setting": "[3]", "result": "inactive"}, {"measurement": "outcome", "setting": "[4]", "result": "inactive"}, {"measurement": "outcome", "setting": "[5]", "result": "inactive"}]}
{"smiles": "O=C(/C=C/C=C/c1ccc2c(c1)OCO2)N1CCCCC1", "values": [{"measurement": "outcome", "setting": "[9]", "result": "inactive"}, {"measurement": "outcome", "setting": "[6]", "result": "inactive"}, {"measurement": "outcome", "setting": "[7]", "result": "inactive"}]}
{"smiles": "CCOC(=O)C(CCc1ccccc1)NC(C)C(=O)N1Cc2ccccc2CC1C(=O)O", "note": "(stereo not given)", "values": [{"measurement": "outcome", "setting": "[10]", "result": "inactive"}, {"measurement": "outcome", "setting": "[9]", "result": "inactive"}]}
